In PubChem BioAssay AID624133 (Broad Institute, 2012):
In all, about 1,600 compounds went through this assay and about 1,300 (81%) were called active. How the calls were made is not given here. So high a share suggests a set chosen from earlier hits. Only a sample is shown. Measured potencies and affinities stand elsewhere.

Experiment: non-specific 3'UTR reporter inhibition in Clone20-Shn3RL – cell-based, Renilla luciferase, cherry-picked, counter-screen for Shn3 inhibitor project, dose response (AID 624133);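 further: 0% = neutral control wells and -100% = positive control wells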
Settings: Clone20-Shn3RL cells, Renilla luciferase luminescence, 24 h; at 35 µM (top of the series) unless noted

SMILES	activity change, negative = inhibition [%]
Fc1ccccc1N1CCN(Cc2nc(-c3ccccc3)no2)CC1	-87.1
O=C(Nc1ccc([N+](=O)[O-])cc1)C(=O)Nc1cccc(C(=O)O)c1	43.3
COc1ccc(NS(=O)(=O)c2ccc(-c3cnc(C4CC4)o3)cc2)cc1OC	40
Cc1oc(=O)c(NC(=O)c2ccc(Cl)cc2)cc1C(=O)c1ccccc1	-75
O=C(CN1C(=O)c2ccccc2S1(=O)=O)c1ccc2c(c1)OCCCO2	-16.7
O=C(CN1C(=O)c2ccccc2S1(=O)=O)c1ccc(Cl)cc1Cl	-103
CC1CCN(C(=O)c2ccc(N3C(=O)C4CCC(C)CC4C3=O)cc2)CC1 (centres undefined)	27.8
CCN(CC)C(=O)[C@H]1C[C@H](CC(=O)NC/C=C(\C)CCC=C(C)C)C(=O)N2CCc3c([nH]c4cc(CCC(=O)N(C)C)ccc34)[C@]12C	-16.7
COc1ccc(C(=O)NNC(=O)c2cccc(S(=O)(=O)N3CCOCC3)c2)cc1	19.6
O=C(Nc1nc(-c2ccccc2)cs1)C1CCCCN1S(=O)(=O)c1ccccc1 (centres undefined)	-104
O=C(O)C1(Nc2ccccc2Cl)CCCC1	-15
Cc1cc(C(=O)Cn2cnc3cc(F)ccc3c2=O)c(C)n1C1CC1	-16.7
Cc1ccc(C(=O)Nc2ccc3c(c2)C(=O)N(CC2CCCO2)C3=O)cc1 (centres undefined)	80
CC(C)NCC(O)COc1cccc2ccccc12 (centres undefined)	-29
COc1ccc(S(=O)(=O)N2CCOCC2)cc1NC(=O)COC(=O)CC1CC2CCC1C2 (centres undefined)	50
COc1cc(NS(=O)(=O)c2ccc(C)cc2C)cc(OC)c1OC	-27.3
CCCC(c1nnnn1Cc1ccc(OC)cc1)N1CCN(c2ccccc2)CC1 (centres undefined)	117
C=CCOC(=O)C1=C(C)N=C2SCCC(=O)N2C1c1cccs1 (centres undefined)	-29.2
CCO[C@@H]1OC(C(=O)NC2CC2)=C[C@H](c2coc3ccccc3c2=O)[C@H]1CCCO	120
Cc1ccc(S(=O)(=O)N2CCCCC2)cc1NS(=O)(=O)c1ccccc1F	200
COc1ccccc1C(=O)Nc1nc2ccccc2[nH]1	43.3
CN(C)c1ccc(/C=C/c2nc3ccccc3s2)cc1	27.8
COc1ccc(N(C)C(=O)c2ccc3snnc3c2)cc1	-52.1

SMILES	activity change, negative = inhibition [%]
O=C1CCc2cccc(O)c2N1	-23.2
Cc1c(CCOC(=O)CC23CC4CC(CC(C4)C2)C3)sc[n+]1CC(=O)c1ccc(Br)cc1	-59.3
CN(C)CCN1C(=O)c2cccc3cc([N+](=O)[O-])cc(c23)C1=O	310
CSc1cccc(NC(=O)N2CCCC(CNS(=O)(=O)Cc3ccccc3)C2)c1 (centres undefined)	62.5
CCN(CC)c1ccc2c(c1)oc(=O)c1c(Cl)cc(=O)oc12	-33.3
Cc1cccc(N2CCN(C(=S)Nc3ccc4nc(N5CCN(C)CC5)cc(C)c4c3)CC2)c1C	22.7
O=c1c2ccccc2c(C=Nc2ccccc2O)c(O)n1-c1nccs1	-2.5
Cc1ccc(-c2cn3cc(C)ccc3n2)cc1	10
CC(C)CC(NC(=O)c1ccc(Cl)cc1)C(=O)OCC(=O)c1ccc2c(c1)NC(=O)CO2 (centres undefined)	-16.7
CN1CCN(c2ccc(-c3ccc4ccccc4n3)cc2)CC1	-31.9
CC(C)(C)n1nnnc1C(c1cccs1)N1CCCC2(CCCCC2)C1 (centres undefined)	54.2
O=C(CSc1nc(C(F)(F)F)cc(=O)[nH]1)N1CCCC1	231
CC(=O)N(CCc1ccccc1)c1ccc2c(c1)C1CC2CCN1C(=O)OCc1ccccc1 (centres undefined)	-90.9
COc1ccc(NS(=O)(=O)c2cccc(NC(=O)c3ccc(S(=O)(=O)N4CCCCCC4)cc3)c2)cc1	11.9
COc1ccc(NS(=O)(=O)c2ccc(N3CCOCC3)c(N)c2)cc1	-21.1
C=CCn1c(C)cc(C2=NNC(=NCC)SC2)c1C	-16.7
NC(=O)NC(CC(=O)NCCc1ccccn1)c1ccccc1Cl (centres undefined)	-110
S=c1[nH]nc(COc2cccc3ccccc23)n1Cc1ccccc1	-87.5
CC(C)(C)C(=O)Nc1ccc(NC(=O)c2ccco2)nc1	8.33
CCOC(=O)C1=C(C)N(CCCC(=O)O)C(=O)NC1c1ccc2ccccc2c1 (centres undefined)	-30
Cc1ccc(C(=O)N2CCN(C)CC2)cc1S(=O)(=O)N1CCCCCC1	65.3
CCN(CC)C(=S)Sc1c(-c2ccccc2)c2cc(Cl)ccc2[nH]c1=O	16.7
CC(C)(C)C(=O)Nc1cc2nn(-c3ccccc3)nc2cc1Cl	52.1

SMILES	activity change, negative = inhibition [%]
COc1ccc(OC)c(NC(=O)COC(=O)c2c3c(nc4ccccc24)CCCC3)c1	40
COc1cc(Nc2nc(-c3ccccc3)c3cc(C)ccc3n2)cc(OC)c1OC	16.7
Cc1ccc(S(=O)(=O)N2CCC3(CC2)OCCN3S(=O)(=O)c2c(C)cc(C)cc2C)cc1	-13.6
O=C(CSc1nc2[nH]ncc2c(=O)[nH]1)Nc1ccccc1C(F)(F)F	-108
Cc1csc(=O)n1CCC(=O)N(C)Cc1c(F)cccc1Cl	75
CN(C)c1ncnc2c1C(c1ccccc1)C(C)(C)O2 (centres undefined)	-22.2
O=C(OCc1ccccc1)N(CCCCN(CCCNCc1ccccc1)C(=O)OCc1ccccc1)CCCNCc1ccccc1	20
COc1ccc(-c2noc(CCCCC(=O)N3CCN(c4cc(C)ccc4C)CC3)n2)cc1	-30
C=CC[C@H](CC(=O)N(CCO)Cc1ccccc1)C(=O)NC[C@H](OC(=O)[C@@H](CC=C)Cc1ccc(F)cc1)c1ccccc1	-75
CCS(=O)(=O)c1ccc2oc(SCC(=O)N3CCCCC3)nc2c1	35
CSc1nc(N2CCN(Cc3ccc4c(c3)OCO4)CC2)c2ccccc2n1	-16.7
Cc1ccc(NC(=O)c2oc3ccccc3c2COC(C)C)cc1S(=O)(=O)N1CCOCC1	25
Cc1ccc(CNC(=O)CSc2c3c(nc4ccc(Cl)cc24)CCCC3)o1	106
O=C(CSc1nc2c(c(=O)n1-c1ccc(Br)cc1)SCC2)NCc1ccco1	29.2
CC(C)c1c(O)c2c(n(-c3ccccc3)c1=O)CCCC2	-21.1
O=C(Nc1cccc(S(=O)(=O)NC2=NCCC2)c1)C1CC(=O)N(c2ccc3c(c2)OCCO3)C1 (centres undefined)	-66.7
C[C@@H]1CC=C[C@H]2[C@H]1C(=O)N(Cc1ccccc1)[C@H]2c1cccc([N+](=O)[O-])c1	162
COc1cc(NC(=O)c2cc3c(Cl)nc4ccccc4c3s2)cc(OC)c1OC	60
O=C(Nc1ccc(Cl)c(Cl)c1)c1cccc(S(=O)(=O)NCc2cccnc2)c1	-10
Cc1ccc(NC(=O)C2CCC(C(C)(C)C)CC2)cc1S(=O)(=O)N1CCOCC1 (centres undefined)	-100
O=C(NNc1ccccc1)C(=O)NNS(=O)(=O)c1ccc(CCCl)cc1	90
CCCc1nc2c(=O)n(C)c(=O)nc-2n(C)n1	71.8
COc1ccc(CNC(=O)C(C)n2ccc3cc(S(=O)(=O)N4CCCCCC4)ccc32)cc1 (centres undefined)	12.2
